Compounds with a hit are over-represented: about 11% of the library has one in this group of screens.
Ins promoter up – MIN6 insulin promoter up-regulation. MIN6 insulin promoter-GFP reporter, high-content imaging; stronger effect = higher value. z-score at 5 µM. hit rate 0.3% among 190,000. AID 1625;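 active means z-score above 3 at 5 µM with at least 500 cells counted in the well; inconclusive means wells under 500 cells, flagged as cytotoxic or low count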
Autophagy mod – modulators of autophagy | MEF GFP-LC3 puncta imaging; test concentration mostly 10 µM | calls only at 10 µM (by protocol) | hit rate 0.98% among 190,000;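 active means percentage of spot-positive cells more than 3 SD above its plate mean, without a fluorescence outlier flag or 80% toxicity; inconclusive means no clear call, values can overlap the other calls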
Insulin prom inh – TRM-6 insulin promoter activity inhibition. TRM-6 cells (human fetal islet line), insulin promoter-eGFP reporter, imaging; reporter expression induced with tamoxifen. inhibition, % at 2 µM. hit rate 0.9% among 130,000. AID 1273;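 active means inhibition above the mean plus 3 SD, with well images judged a real hit on visual review, cut at about 60% in these data, passing the limit was not always enough; inconclusive means inhibition over the cutoff but images rejected on review; inactive means inhibition not above the cutoff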
WT yeast gro inh – growth inhibition of WT yeast, mitochondrial fusion screen. mitochondrial fusion phenotypic screen, WT strain. inhibition, % at 10 µM. hit rate 2.1% among 190,000. AID 1362; in the data active means inhibition above about 58%; tested in S. cerevisiae
L major viab – reduces viability of Leishmania major promastigotes; hit rate 9% among 200,000; inhibition, % at 10 µM; resazurin fluorescence viability; AID 1063; in the data active means inhibition above about 50%;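 further: promastigotes grown with compound for 44 hours at 28 °C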
Numbers stand for hits; i = inactive; ? = inconclusive; nt = no result given; + = active, no number.

SMILES	Ins promoter up	Autophagy mod	Insulin prom inh	WT yeast gro inh	L major viab
O=C(CNC(=S)N(Cc1ccccc1)Cc1ccccc1F)NCc1ccc(Cl)cc1	i	i	i	81	i
Cn1c(=O)c(-c2cc(=O)[nH][nH]2)c(O)c2ccccc21	i	i	i	i	i
Cc1ccc(S(=O)(=O)/N=C2/C=C(C3C(=O)CC(C)(C)CC3=O)C(=O)c3ccccc32)cc1	i	i	i	i	i
COc1cc2c(cc1Cl)/C(=C\CCN(C)C)c1ccccc1S2	i	i	i	i	100
O=C(C1=C[C@H](C2CCCCC2)C[C@H](OCCCCO)O1)N1CCN(Cc2ccccc2)CC1	i	i	nt	i	59.0
CCOC(=O)NC(C(Cl)(Cl)Cl)S(=O)(=O)c1ccccc1 (stereo not drawn)	i	nt	nt	nt	nt
Cc1c(CN2CCC(CO)(CCOc3ccccc3)CC2)[nH]c2c(Cl)cccc12	i	i	nt	93	100
COc1cc(/C=N/NC(=O)c2cccc([N+](=O)[O-])c2)cc(OC)c1O	i	i	i	i	i
COc1ccc(C(CC(=O)NCC(OC)OC)NS(=O)(=O)c2ccc(Cl)cc2)cc1 (stereo not drawn)	i	i	nt	i	i
COc1ccc(/C=N/Nc2nc3ccccc3[nH]2)cc1OC	i	i	i	i	99
CCCCOC(=O)C1=C(C)Nc2ncnn2C1c1ccc(OC)c(OC)c1 (stereo not drawn)	i	i	nt	i	75
COc1cccc(CCc2nnc(CCC(=O)NC(C)c3c(C)nn(C)c3C)o2)c1 (stereo not drawn)	i	i	nt	i	i
COc1cc(Cl)cc2c1Sc1ccccc1/C2=C/CCN(C)C	nt	i	?	i	59
COc1ccc2c(c1)c1nc3ccccc3nc1n2CCCN1C(=O)c2ccccc2C1=O	i	i	nt	i	i
O=C(O)C1CCC(Cn2c(SCc3cc(=O)n4ccccc4n3)nc3ccsc3c2=O)CC1 (stereo not drawn)	nt	i	i	i	i
O=C(c1ccco1)N1CCN(C(=O)c2ccc(COc3ccc4c(c3)CCC4)o2)CC1	i	i	i	i	83
CCN(CC)S(=O)(=O)c1cc(NC(=O)CCCOc2ccc(C(C)=O)cc2)ccc1C	i	i	nt	i	i
Cc1cc(=O)oc2c(CN3CC(C)OC(C)C3)c(O)c(Cl)cc12 (stereo not drawn)	i	i	i	i	i
COC(=O)[C@H](CCSC)NC(=O)Nc1ccc(S(N)(=O)=O)cc1	i	nt	nt	nt	nt
Clc1ccc(-n2ncc3c(NCCCn4ccnc4)ncnc32)cc1	i	i	i	i	100.4
CC(C)CC(=O)OCC(=O)Nc1ccccc1Sc1ccccc1	i	i	i	i	i
CCn1c(C)nc2cc(C(=O)N/N=C/c3ccc(OC)c(O)c3)ccc21	i	i	i	i	63
CN1CCN(Cc2ccc(OCc3ccccc3)cc2)CC1	i	i	nt	i	95
O=c1cc(-c2c(F)c(F)c(F)c(F)c2F)oc2c(F)c(F)c(F)c(F)c12	i	i	nt	i	58
COc1ccc(N/C=C/C(=O)c2ccc(Oc3ncccn3)cc2)cc1	i	i	i	70	i
SMILES	Ins promoter up	Autophagy mod	Insulin prom inh	WT yeast gro inh	L major viab
C/C(=N\NC(=O)c1cccc(N/N=C(\C)c2cc(O)ccc2O)c1)c1cc(O)ccc1O	i	i	nt	i	i
Cc1cccc(NC(=S)N(Cc2cccs2)Cc2cc3cc(C)ccc3[nH]c2=O)c1	nt	i	i	i	i
CN1c2ccccc2C(C)(C)C12CC(CCl)=NO2 (stereo not drawn)	i	i	i	nt	i
CCCNC(=O)CNC(=S)N(Cc1cc(OC)c(OC)c(OC)c1)C1CCCC1	i	i	i	i	54
CC(C)CNC(=O)c1cccc(NC(=O)c2ccco2)c1	i	i	nt	i	79
CC(=O)c1ccc(NC(=S)N2CCN(c3cccc(Cl)c3)CC2)cc1	i	i	i	i	i
COc1ccc(CN2CCC(N3CCC(C(=O)N4CCOCC4)CC3)CC2)c(F)c1	i	i	nt	i	78
CCn1cc(/C=N/NC(=O)c2cc3c(ccc4ccccc43)o2)c2ccccc21	i	i	nt	i	100
COc1ccc(COc2cc(-c3cccc(OC)c3)nc3ccc(NC(=O)C(C)C)cc23)cc1	i	i	i	i	100
O=C1CCCN1CC(O)CS(=O)(=O)c1ccc(Cl)cc1 (stereo not drawn)	i	i	nt	i	i
S=C(Nc1ccc(Cl)cc1)Nc1cccc2cnccc12	i	i	i	62	i
O=C(Nc1cccc(-c2nc3ccccc3c(=O)o2)c1)c1ccccc1	i	i	i	i	i
COC(=O)CN(c1nc(C)c(Br)c(OC)n1)S(=O)(=O)c1ccc(C)cc1	i	i	i	i	87.9
CCOc1cc(C(=O)Nc2ncn[nH]2)cc(OCC)c1OCC	i	i	nt	i	i
CCN(CC)CCN(Cc1cc2cc(C)ccc2[nH]c1=O)C(=S)NCc1ccco1	nt	i	i	i	60.9
CN1CCN(c2nc(-c3ccccn3)nc3ccccc23)CC1	nt	i	i	i	100
CCNc1nc(NCC)nc(N(n2cnnc2)S(=O)(=O)c2ccc(C)cc2)n1	i	i	80	i	i
Cn1c(=O)c(C(=O)COC(=O)c2cc(-c3ccco3)nc3ccccc23)c(N)n(Cc2ccccc2)c1=O	nt	i	i	i	99
Cc1c(Cl)cccc1NC(=S)N(Cc1cccs1)C1CCCC1	i	i	nt	67	i
S=C(Nc1ccc(Cl)cc1)NC1CC2CCCC(C1)N2C1CC1 (stereo not drawn)	i	i	i	i	i
O=C(C1=C[C@H](C2CC2)C[C@H](OCCCCO)O1)N1CCN(Cc2ccccc2)CC1	3.72	i	nt	i	i
C=CCN1C(=O)C(C)S/C1=N\S(=O)(=O)c1ccc(Cl)cc1 (stereo not drawn)	i	i	i	i	52
CCCCC(CC)C(=O)Oc1ccc(O)c(C(C)(C)C)c1 (stereo not drawn)	i	i	nt	91.5	i
Cc1cc(N2CCCCC2)nc2ccccc12	i	i	i	i	i
CCC(=O)Oc1ccc2ccccc2c1CNC(=O)c1ccccc1	i	i	i	i	i
SMILES	Ins promoter up	Autophagy mod	Insulin prom inh	WT yeast gro inh	L major viab
CCN(CC)C(=O)C(=O)c1cn(CCOc2ccccc2)c2ccccc12	i	i	i	i	i
CSc1cccc(NC(=S)NCCCN2CCN(c3ccc(F)cc3)CC2)c1	i	i	nt	i	57.0
FC(F)(F)c1cccc(N2CCN(C(=S)NC3CCCCC3)CC2)c1	i	i	i	i	97.1
O=c1[nH]c(/C=C/c2ccccc2OC(F)F)nc2c1cnn2-c1ccccc1	3.2	i	i	i	62
Cc1cc(C(=O)N/N=C/c2ccco2)c2ccccc2n1	i	i	i	i	i
O=C1OC(c2cccs2)=N/C1=C\c1ccc(-c2cccc(Cl)c2)o1	i	i	i	i	i
CCOc1ccc(-n2c(-c3ccc(OC)cc3)c[n+]3c2CCCCC3)cc1	?	i	nt	i	100
O=C(NCCCn1ccnc1)c1cc(-c2ccc(Cl)cc2)nc2ccccc12	i	i	i	i	98.5
Cc1ccc(NC(=S)N(Cc2ccco2)C(C)c2cccs2)c(Cl)c1 (stereo not drawn)	i	i	i	66	i

Screens from PubChem.
